Rango complex inh: qHTS Assay for Inhibitors of Rango (Ran-regulated importin-beta cargo) - Importin beta complex formation; Rango CFP/YFP FRET sensor + importin beta, 45 min; Potency, µM (titrated, usually from 92.2 µM), for the others: at the top dose inhibition of complex formation; 340,000 compounds, 0.031% hits; calls by dose curve;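 also: 0% = DMSO wells and 100% = buffer wells lacking importin beta; nearly all actives have a fitted effect of over 15% in size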
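FRET biosensor (snurportin 1 IBB flanked by EYFP and cerulean), 50 nM, with compound 5 min, then 0.125 microM importin beta in PBS, 1 mM DTT, 0.02% Tween-20, 0.1% BSA. CFP/YFP ratio read after 45 min at room temperature; pre-read flags interference.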
Rango release inh: qHTS Assay for Inhibitors of RanGTP induced Rango (Ran-regulated importin-beta cargo) - Importin beta complex dissociation. Snurportin-1 (Homo sapiens) + GTP-binding nuclear protein Ran (Homo sapiens) + Importin …. Biochemical FRET Rango-importin beta, RanGTP-induced dissociation. Potency, µM (highest dose often 46.1 µM), for the others: at the highest dose activity change, negative = inhibition. 340,000 compounds, 0.071% hits; calls by dose curve; also: % of control where 0% means no effect; nearly all actives have a fitted effect of over 45% in size
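Rango (0.1 uM)–importin beta (0.25 uM) complex; RanGTP-RCC1 trigger; 45 min RT; CFP/YFP FRET read.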
TDP1 block: qHTS Assay for Inhibitors of Tyrosyl-DNA Phosphodiesterase (TDP1); Tyrosyl-DNA phosphodiesterase 1 (Homo sapiens), Q9NUW8; Potency, µM (top dose mostly 130 µM), for inactives: top-dose activity change, negative = inhibition, usual class: inhibitors; recombinant TDP1, AlphaScreen DNA substrate cleavage; 350,000 compounds, 0.28% hits; also: % is scaled to controls: 0 for no effect and ±100 for the full control effect; nearly all actives have a fitted effect of over 40% in size
Target sequence (Q9NUW8 whole entry, looked up): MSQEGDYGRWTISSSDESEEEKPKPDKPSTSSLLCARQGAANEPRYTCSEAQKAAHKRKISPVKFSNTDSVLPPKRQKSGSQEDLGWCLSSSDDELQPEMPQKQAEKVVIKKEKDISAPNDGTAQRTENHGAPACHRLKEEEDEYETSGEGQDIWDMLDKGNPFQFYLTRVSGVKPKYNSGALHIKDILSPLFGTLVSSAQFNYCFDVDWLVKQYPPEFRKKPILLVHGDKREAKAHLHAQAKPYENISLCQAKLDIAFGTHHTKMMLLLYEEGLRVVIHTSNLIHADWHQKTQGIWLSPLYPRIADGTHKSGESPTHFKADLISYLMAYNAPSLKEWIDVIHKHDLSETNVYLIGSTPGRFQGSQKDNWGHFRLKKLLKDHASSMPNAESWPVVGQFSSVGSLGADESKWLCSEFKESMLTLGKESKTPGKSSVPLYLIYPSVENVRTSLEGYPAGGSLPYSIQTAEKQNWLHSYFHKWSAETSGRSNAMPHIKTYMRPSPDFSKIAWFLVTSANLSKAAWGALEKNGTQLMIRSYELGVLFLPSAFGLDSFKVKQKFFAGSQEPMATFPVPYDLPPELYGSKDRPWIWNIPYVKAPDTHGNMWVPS
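Tdp1 1 nM final; 15 min RT w/ cpd; substrate 15 nM, 5 min; beads 10 ug/ml, 10 min; AlphaScreen read. Neg ctrl: no enzyme.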
PTAP TSG101 blk: qHTS Assay for Iinhibitors of HIV-1 Budding by Blocking the Interaction of PTAP/TSG101; Tumor susceptibility gene 101 protein (Homo sapiens), Q99816; Fluorescence polarization, FITC-PTAP peptide / Tsg101 binding; Potency, µM (titrated, usually from 115 µM), without a hit: at the top dose activity change, negative = inhibition, most hits filed as inhibitors; 340,000 tested, under 10 active; active = well fitted inhibition curve with a large enough effect in the main read-out, with a control signal flat, not every such curve was filed as active; inconclusive = small, poorly fitted or top-dose-only effect, or effect the other way, or a change in a side signal; inactive = no such curve, though single readings can be large or run the other way; also: % of control where 0% means no effect
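Compounds were pin-transferred onto Tsg101 binding domain (10 uM final) in HEPES pH 7.5 buffer, then FITC-PTAP peptide was added at 50 nM final. After 20 min at RT, polarization reported peptide displacement across a qHTS concentration series.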
ClpP mod: qHTS Assay for Activators of ClpP. purified B. subtilis ClpP, FRET peptide cleavage, 20 min. ATP-dependent Clp protease proteolytic subunit (Bacillus subtilis (strain 168)), P80244. 340,000 compounds, 1.9% hits. Potency, µM (top dose mostly 57.5 µM), for the others: top-dose activity change, negative = active. AID 651965, 2013; active = well fitted falling curve with a large enough effect; inconclusive = small, poorly fitted or top-dose-only effect; inactive = no such curve, though single readings can be large or run the other way; also: the source files actives as falling curves though it sought activators and does not explain the sign; nearly all actives have a fitted effect of over 65% in size
Target sequence (P80244 whole entry, looked up): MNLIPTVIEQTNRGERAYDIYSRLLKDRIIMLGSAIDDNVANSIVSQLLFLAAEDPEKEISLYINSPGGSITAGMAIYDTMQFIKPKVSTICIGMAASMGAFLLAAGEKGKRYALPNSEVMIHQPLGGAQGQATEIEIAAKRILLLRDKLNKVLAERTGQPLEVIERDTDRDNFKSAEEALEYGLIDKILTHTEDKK
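ClpP 10 microg/mL final, pH 8 Tris/KCl buffer with BSA, glycerol, Tween-20; compound pinned in; FRET-FV substrate; RT 20 min; Ex320/Em430; ΔFRET vs ADEP 5.8 microM, DMSO, no enzyme.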
12-LOX inh: Primary qHTS assay for inhibitors of human arachidonate 12S-lipoxygenase (ALOX12): Round 2; purified 12hLO, xylenol orange hydroperoxide absorbance; Potency, µM (highest dose often 108 µM), without a hit: at the top dose activity change, negative = inhibition, most hits filed as inhibitors; 580,000 compounds, 1.1% hits; AID 1671190, 2021; also: % is scaled to controls: 0 for no effect and ±100 for the full control effect
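Purified human 12hLO (150 nM final) in 25 mM Hepes, 0.01% Triton X-100, pH 7.0 was preincubated 15 min at room temperature with compound. Then 40 uM arachidonic acid was added, 30 min. Hydroperoxide was read by Fe-XO absorbance ratio 573/405 nm.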
ClpP inh valid: qHTS Assay for Activators of ClpP: Hit Validation of Inhibitors; purified B. subtilis ClpP, FRET-FV substrate cleavage, 20 min; AID 743245, 2014; Potency, µM (highest dose often 57.5 µM), for the others: at the top dose activity change, negative = inhibition, usual class: inhibitors; shares compounds with ClpP mod; 470 compounds, 40% hits; also: % is scaled to controls: 0 for no effect and ±100 for the full control effect; nearly all actives have a fitted effect of over 70% in size
An asterisk follows results filed as active; i = inactive; ? = inconclusive; / = no result shown; [ ] = dose if it differs, or a comment. Most compounds without a hit are left out; they make up all but 2.4% or so of the library. Unless noted, calls follow the shape of the dose curve; as a rule, active = well fitted curve in the direction sought with a large enough effect; inconclusive = small, poorly fitted or top-dose-only effect, or another doubt; inactive = no such curve, though single readings can be large; an effect the other way counts as inactive or inconclusive. Potency is read from the fitted curve at half-maximal effect.

SMILES	Rango complex inh	Rango release inh	TDP1 block	PTAP TSG101 blk	ClpP mod	12-LOX inh	ClpP inh valid
O=C(NCCc1ccccc1)C1Cc2c(-c3ccccc3)ccnc2O1 (configuration not stated)	/	/	/	/	?	0.8%	-1.7%
Cc1ccc(-c2nc(CSc3nc(C)c(CCO)c(=O)[nH]3)c(C)o2)cc1	/	/	/	/	/	-6.7%	/
COc1ccccc1CNC(=O)c1ccc(Nc2nc3ccccc3n3nnnc23)cc1	/	/	-2.1%[12.3 µM]	/	i	-1.7%	15.3µM*
CCCn1c(=O)c2c(C(F)(F)F)cc(-c3ccco3)nc2n(CCC)c1=O	-0.1%	?	0.0%	-3.2%	1.78µM*	3.8%	6.85µM*
CC(=O)N1CCSc2ccc(S(=O)(=O)Nc3ccc(C)c(N(C)C)c3)cc21	/	/	/	/	/	-19.8%	/
O=S(=O)(c1ccc(Cl)c(NC(=S)Nc2cccc(O)c2)c1)N1CCOCC1	1.2%	9.7%	4.3%	-0.5%	-2.2%	?	/
Cc1cccc(-c2cc3nc(C)cc(N4CC(C)CC(C)C4)n3n2)c1 (configuration not stated)	0.1%	9.7%	6.7%	-1.0%	0.794µM*	-20.3%	-4.8%
CC(OC(=O)c1nn(C(C)C)c(=O)c2ccccc12)C(=O)Nc1ncc(Cl)cc1Cl (configuration not stated)	2.4%	?	0.0%	2.0%	42.2%	-14.7%	-4.6%
Cn1c(=O)c2c(-c3ccc(Cl)cc3)n(Cc3ccc(Cl)cc3)cc2n(C)c1=O	/	/	1.2%	/	10µM*	?	38.5µM*
O=C(CN1CCN(Cc2ccc(F)cc2)CC1)NCCc1ccccc1	-6.6%	3.0%	/	-1.8%	-0.4%	7.8%	/
COc1ccc(C(=O)n2cc(C(=O)c3cc(C)ccc3O)cn2)cc1OC	-4.3%	8.9%	7.1%	-10.3%	96.3%	-19.1%	6.0%
Cc1ccc(C)c2[nH]c(=O)c(CN(CCCN(C)C)C(=O)NCc3ccccc3)cc12	-1.1%	-8.5%	4.2%	-0.7%	3.55µM*	132.6%	?
CCN1CCN(c2cc(C)c3cc(NC(=S)N(C)Cc4ccccc4)ccc3n2)CC1	-0.5%	-14.3%	/	-2.3%	33.8%	3.2%	16.5%
CCCCc1nc(N2CCN(CCO)CC2)c(C#N)c2c1CCCC2	/	/	/	/	/	-15.2%	/
CCc1ccccc1NC(=O)CCn1cnc2c1c(=O)n(C)c(=O)n2C	/	/	/	/	/	-9.4%	/
COc1cccc(C2C(C(=O)Nc3nc4ccccc4s3)=C(C)NC3=C2C(=O)CC(C)(C)C3)c1OC (configuration not stated)	?	?	-3.1%	-6.1%	383.0%	?	8.63µM*
Cc1cc(C)c2c(CC(=O)Nc3c(C(=O)Nc4ccc(Cl)cc4)oc4ccccc34)coc2c1	/	/	3.7%	/	7.94µM*	-14.9%	-23.4%
O=C1NC(=NC2CCCCC2)C2(CCCN(CC3CCCCC3)C2)N1c1cc(F)cc(F)c1 (configuration not stated)	/	/	/	/	/	-2.6%[6.33 µM]	/
O=C(Nc1ccc2nn(-c3ccccc3)nc2c1)c1ccc(-c2cccc(Cl)c2)o1	/	/	-2.2%[12.3 µM]	/	58.7%	-18.2%	-17.0%
COc1ccc(OC)c(NC(=O)c2cc3c(Cl)nc4ccccc4c3s2)c1	5.3%	-9.6%	-1.2%	-0.7%	54.3%	1.4%	-26.3%
Cc1ccc(/C=C/c2nc3ccccc3n2S(=O)(=O)c2cccc(Cl)c2)cc1	/	/	0.9%	/	10µM*	-18.1%	?
CC(C)c1ccc(S(=O)(=O)N2CCC(C(=O)Nc3nc4c(s3)CCC4)CC2)cc1	/	/	/	/	/	-26.9%	/
O=c1oc2cc(OCc3ccc(F)cc3F)ccc2cc1-c1ccccn1	?	-27.3%	-3.1%	-1.3%	3.16µM*	0.0%	9.68µM*
COc1ccc(C(=O)Nc2ccccc2-c2nnn(CC(=O)NCc3ccco3)n2)cc1	-5.3%	0.8%	4.0%	-0.1%	36.4%	1.2%	?
COc1ccc(-c2cc(C(=O)Nc3c(Cl)cc(Cl)cc3Cl)c3ccccc3n2)cc1OC	-3.5%	-0.9%	7.9%	-0.4%	230.3%	-26.6%	21.7µM*
SMILES	Rango complex inh	Rango release inh	TDP1 block	PTAP TSG101 blk	ClpP mod	12-LOX inh	ClpP inh valid
CCN1CCN(CCCNC(=O)Cn2nc(C)n3c(cc4cc(C)ccc43)c2=O)CC1	/	/	-1.0%	/	?	-4.7%	?
COc1cc2c(cc1NC(=O)C(C)N1CCN(S(=O)(=O)c3ccc(C)c(C)c3)CC1)oc1ccccc12 (configuration not stated)	1.4%	5.2%	3.3%	-3.6%	3.16µM*	-35.2%	?
COc1ccccc1NC(=O)Cn1cnc2c(cnn2-c2ccc(C)c(C)c2)c1=O	-0.7%	-12.7%	-4.0%	0.0%	36.0%	-6.4%	-29.8%
CCCC(C)C(=O)Nc1ccc2c(c1)OCCO2 (configuration not stated)	-0.7%	-4.9%	2.2%	0.2%	3.55µM*	91.6%	-0.3%
CC(C)N1C(=O)C2(CCCCC2)C1C(=O)NC1CC1 (configuration not stated)	/	/	/	/	/	6.3%	/
COC(=O)C(NC(=O)OCc1ccccc1)(c1ccc(Cl)cc1)C(Nc1ccccc1)c1ccccc1 (configuration not stated)	/	/	/	/	/	-15.4%	/
O=C(COC(=O)c1ccc(-c2ccccc2)cc1C(=O)OCC(=O)c1ccccc1)c1ccccc1	/	/	/	/	/	-48.1%	/
CSc1ccc(CCNC(=O)c2cc(C)nc3c2c(C)nn3-c2ccccc2)cc1	/	/	1.1%	/	66.7%	-38.8%	17.2µM*
COc1ccc(-n2c(CCc3ccccc3)n[nH]c2=S)cc1	1.5%	-12.8%	2.6%	-1.5%	-1.9%	?	/
COc1ccc(S(=O)(=O)N2CCOCC2)cc1NC(=O)c1ccccc1-c1ccc(C(F)(F)F)cc1	-2.1%	0.8%	2.7%	-1.3%	51.0%	-22.3%	?
Oc1c(C(Nc2ccccn2)c2ccccc2F)ccc2cccnc12 (configuration not stated)	/	/	12.1%	/	0.6%	1.3%	/
CC(C)(C)CNC1(Cc2cc(-c3cccc(O)c3)on2)COC1	/	/	/	/	/	0.1%[176 µM]	/

High-throughput results as filed in PubChem BioAssay.
